The values that follow come from ChEMBL document CHEMBL3988442, “University of Dundee, Small-Polar-MMV Screening Library” (2021).

Set-up in all cases: scale not given: direction of the effect not stated beside the values
In assay [1] the target is Protein translocase subunit SecA (Escherichia coli (strain K12)) (UniProt P10408). Briefly: Assay to Identify E. coli SecA ATPase Inhibitors. It counts as functional. As to conditions: 30 µM.
In assay [2] the target is T1, Ubiquitin-activating enzyme e1, putative (Leishmania donovani (strain BPK282A1)) (UniProt E9BSI1).
T1 sequence (whole entry): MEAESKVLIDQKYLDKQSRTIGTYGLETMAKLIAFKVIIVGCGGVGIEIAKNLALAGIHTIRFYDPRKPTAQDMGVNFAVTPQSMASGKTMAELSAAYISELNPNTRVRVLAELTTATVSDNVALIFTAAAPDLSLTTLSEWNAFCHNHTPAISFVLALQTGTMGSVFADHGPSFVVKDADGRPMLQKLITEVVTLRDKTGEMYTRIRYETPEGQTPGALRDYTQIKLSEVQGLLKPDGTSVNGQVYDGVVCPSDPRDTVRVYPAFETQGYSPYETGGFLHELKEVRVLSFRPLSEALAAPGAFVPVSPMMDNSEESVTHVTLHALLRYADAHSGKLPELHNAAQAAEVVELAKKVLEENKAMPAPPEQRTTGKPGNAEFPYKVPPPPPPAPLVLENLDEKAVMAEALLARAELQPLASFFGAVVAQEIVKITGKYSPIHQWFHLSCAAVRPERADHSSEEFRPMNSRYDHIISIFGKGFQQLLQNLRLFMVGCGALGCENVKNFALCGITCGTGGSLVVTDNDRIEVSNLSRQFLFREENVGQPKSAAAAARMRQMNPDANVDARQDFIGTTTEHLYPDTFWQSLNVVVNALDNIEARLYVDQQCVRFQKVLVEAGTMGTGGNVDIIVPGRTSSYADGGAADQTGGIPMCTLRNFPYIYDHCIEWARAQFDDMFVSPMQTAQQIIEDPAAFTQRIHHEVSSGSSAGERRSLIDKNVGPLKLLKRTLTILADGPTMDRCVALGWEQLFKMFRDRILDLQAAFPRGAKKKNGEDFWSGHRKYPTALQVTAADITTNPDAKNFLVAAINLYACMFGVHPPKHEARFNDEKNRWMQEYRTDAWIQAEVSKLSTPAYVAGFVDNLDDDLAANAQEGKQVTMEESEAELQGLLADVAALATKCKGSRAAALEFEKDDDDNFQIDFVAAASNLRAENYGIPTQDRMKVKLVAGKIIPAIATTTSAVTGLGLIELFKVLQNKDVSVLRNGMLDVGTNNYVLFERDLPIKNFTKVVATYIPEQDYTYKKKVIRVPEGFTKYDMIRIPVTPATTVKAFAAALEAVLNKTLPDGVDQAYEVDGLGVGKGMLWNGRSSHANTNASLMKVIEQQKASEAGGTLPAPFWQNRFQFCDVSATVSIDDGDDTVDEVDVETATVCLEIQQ
In words: Leishmania donovani Ubiquitin Activating Enzyme (LdE1). It is filed as functional. As to conditions: 30 µM.

Assay [3] addresses AMP-activated protein kinase, AMPK (Homo sapiens) (UniProt P54646+O43741+P54619+Q9UGJ0+Q9Y478+Q13131+Q9UGI9). In words: AMP-dependent Kinase enzyme assay. An in vitro enzyme assay that detects ADP turnover that is directly proportional to AMPK activity. This uses naive AMPK that is activated during the assay with MK-8722. It counts as functional. As to conditions: 30 µM.
The target in assay [4] is Sialic acid-binding Ig-like lectin 9 (Homo sapiens) (UniProt Q9Y336). In words: Hs-Siglec9 ALPHAscreen SOP 20170721. As to conditions: 10 µM. In general terms: Bead proximity is the source of the signal in Alpha formats.
Sequence of Sialic acid-binding Ig-like lectin 9 (Homo sapiens) (Q9Y336 whole entry): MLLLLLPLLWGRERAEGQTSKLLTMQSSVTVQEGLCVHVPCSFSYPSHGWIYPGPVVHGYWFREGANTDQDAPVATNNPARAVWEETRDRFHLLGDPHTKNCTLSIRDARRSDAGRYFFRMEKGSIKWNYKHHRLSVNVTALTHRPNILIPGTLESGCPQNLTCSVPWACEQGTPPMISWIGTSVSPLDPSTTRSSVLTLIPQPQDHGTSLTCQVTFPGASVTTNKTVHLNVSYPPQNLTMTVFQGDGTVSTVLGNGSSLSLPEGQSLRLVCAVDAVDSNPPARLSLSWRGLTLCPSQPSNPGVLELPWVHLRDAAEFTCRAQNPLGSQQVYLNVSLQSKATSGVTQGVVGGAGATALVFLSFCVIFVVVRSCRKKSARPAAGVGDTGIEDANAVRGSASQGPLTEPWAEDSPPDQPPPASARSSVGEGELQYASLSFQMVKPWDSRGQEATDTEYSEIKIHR
The test system of another assay is Trypanosoma cruzi. In words: Trypanosoma cruzi phosphomannomutase and mannose-1-phosphate guanylyltransferase assay. It is filed as functional. As to conditions: 10 µM.
Assay [5] deals with T2, Arginase-2, mitochondrial (Homo sapiens) (UniProt P78540).
T2 sequence (whole entry): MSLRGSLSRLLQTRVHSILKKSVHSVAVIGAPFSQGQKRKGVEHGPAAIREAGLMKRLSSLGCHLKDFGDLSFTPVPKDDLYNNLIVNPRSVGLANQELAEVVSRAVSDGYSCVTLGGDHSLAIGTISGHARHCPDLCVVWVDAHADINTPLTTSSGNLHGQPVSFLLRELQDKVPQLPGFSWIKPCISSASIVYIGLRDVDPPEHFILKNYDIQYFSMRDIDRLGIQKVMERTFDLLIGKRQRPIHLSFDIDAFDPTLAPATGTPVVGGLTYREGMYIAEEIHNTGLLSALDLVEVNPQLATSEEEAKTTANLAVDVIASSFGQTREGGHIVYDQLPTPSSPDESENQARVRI
Briefly: in vitro enzyme assay to detect the production of urea directly proportional to the activity of Arginase II. Note: in the data most compounds retested in dose-response had high values. It is filed as functional. As to conditions: 33.3 µM.

The target of assay [6] is T3, Proteasome subunit beta (Trypanosoma cruzi) (UniProt O96673).
T3 sequence (whole entry): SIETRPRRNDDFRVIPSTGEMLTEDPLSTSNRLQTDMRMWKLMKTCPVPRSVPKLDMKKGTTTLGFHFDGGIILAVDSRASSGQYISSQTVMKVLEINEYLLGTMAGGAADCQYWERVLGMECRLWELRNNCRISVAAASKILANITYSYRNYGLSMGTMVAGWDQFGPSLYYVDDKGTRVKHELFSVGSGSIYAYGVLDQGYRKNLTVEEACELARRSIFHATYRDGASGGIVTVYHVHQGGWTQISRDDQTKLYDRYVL
Briefly: Trypanosoma cruzi proteasome chymotrypsin-like activity (TcProtChymo) assay. Note: in the data most compounds retested in dose-response had high values. It is filed as functional. As to conditions: 9.37 µM.

The species entered for another assay is Homo sapiens. In words: To identify inhibition of the IFN signalling (Jak-Stat) pathway via expression of an eGFP reporter gene under the control of an IFN-stimulated response element (ISRE) containing MxA promoter. Conditions: 30 µM. It counts as functional.
Assay [7] addresses T4, Tyrosyl-tRNA synthetase, putative (Trypanosoma cruzi (strain CL Brener)) (UniProt Q4DSP6).
T4 sequence (whole entry): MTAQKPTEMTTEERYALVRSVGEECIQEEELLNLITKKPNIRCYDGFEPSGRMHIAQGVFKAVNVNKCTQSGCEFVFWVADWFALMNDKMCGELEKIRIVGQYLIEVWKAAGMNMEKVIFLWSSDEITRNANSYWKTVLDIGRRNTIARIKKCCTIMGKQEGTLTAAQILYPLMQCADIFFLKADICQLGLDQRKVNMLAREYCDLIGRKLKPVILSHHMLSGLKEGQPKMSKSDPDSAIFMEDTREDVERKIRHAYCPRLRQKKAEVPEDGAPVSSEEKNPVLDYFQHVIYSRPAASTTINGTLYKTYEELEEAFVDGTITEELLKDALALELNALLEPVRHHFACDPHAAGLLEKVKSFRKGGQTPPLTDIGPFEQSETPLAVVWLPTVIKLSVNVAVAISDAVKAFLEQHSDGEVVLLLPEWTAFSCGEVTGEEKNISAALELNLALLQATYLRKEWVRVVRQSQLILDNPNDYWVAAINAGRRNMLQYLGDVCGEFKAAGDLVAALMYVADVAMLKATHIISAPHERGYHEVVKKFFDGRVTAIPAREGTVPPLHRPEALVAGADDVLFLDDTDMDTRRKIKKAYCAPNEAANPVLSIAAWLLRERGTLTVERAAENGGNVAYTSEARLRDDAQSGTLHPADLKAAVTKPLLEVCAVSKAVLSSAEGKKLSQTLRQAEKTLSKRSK
Briefly: Trypanosoma cruzi tyrosyl tRNA synthetase (TcYRS) _High Tyrosine SOP. Note: in the data most compounds retested in dose-response had high values. It is filed as functional. As to conditions: 30 µM.

For assay [8], the target named is T4, Tyrosyl-tRNA synthetase, putative (Trypanosoma cruzi (strain CL Brener)). Briefly: Trypanosoma cruzi tyrosyl tRNA synthetase (TcYRS) SOP. It counts as functional. Conditions: 30 µM.
Assay [9] deals with Chromo domain-containing protein 1 (Saccharomyces cerevisiae (strain ATCC 204508 / S288c) (Baker's yeast)) (UniProt P32657). In words: ScCHD-1 Enzyme Inhibition Assay. Note: in the data most compounds retested in dose-response had high values. It counts as functional. As to conditions: 30 µM.
Sequence of Chromo domain-containing protein 1 (Saccharomyces cerevisiae (strain ATCC 204508 / S288c) (Baker's yeast)) (P32657 whole entry, the tested form may be a part): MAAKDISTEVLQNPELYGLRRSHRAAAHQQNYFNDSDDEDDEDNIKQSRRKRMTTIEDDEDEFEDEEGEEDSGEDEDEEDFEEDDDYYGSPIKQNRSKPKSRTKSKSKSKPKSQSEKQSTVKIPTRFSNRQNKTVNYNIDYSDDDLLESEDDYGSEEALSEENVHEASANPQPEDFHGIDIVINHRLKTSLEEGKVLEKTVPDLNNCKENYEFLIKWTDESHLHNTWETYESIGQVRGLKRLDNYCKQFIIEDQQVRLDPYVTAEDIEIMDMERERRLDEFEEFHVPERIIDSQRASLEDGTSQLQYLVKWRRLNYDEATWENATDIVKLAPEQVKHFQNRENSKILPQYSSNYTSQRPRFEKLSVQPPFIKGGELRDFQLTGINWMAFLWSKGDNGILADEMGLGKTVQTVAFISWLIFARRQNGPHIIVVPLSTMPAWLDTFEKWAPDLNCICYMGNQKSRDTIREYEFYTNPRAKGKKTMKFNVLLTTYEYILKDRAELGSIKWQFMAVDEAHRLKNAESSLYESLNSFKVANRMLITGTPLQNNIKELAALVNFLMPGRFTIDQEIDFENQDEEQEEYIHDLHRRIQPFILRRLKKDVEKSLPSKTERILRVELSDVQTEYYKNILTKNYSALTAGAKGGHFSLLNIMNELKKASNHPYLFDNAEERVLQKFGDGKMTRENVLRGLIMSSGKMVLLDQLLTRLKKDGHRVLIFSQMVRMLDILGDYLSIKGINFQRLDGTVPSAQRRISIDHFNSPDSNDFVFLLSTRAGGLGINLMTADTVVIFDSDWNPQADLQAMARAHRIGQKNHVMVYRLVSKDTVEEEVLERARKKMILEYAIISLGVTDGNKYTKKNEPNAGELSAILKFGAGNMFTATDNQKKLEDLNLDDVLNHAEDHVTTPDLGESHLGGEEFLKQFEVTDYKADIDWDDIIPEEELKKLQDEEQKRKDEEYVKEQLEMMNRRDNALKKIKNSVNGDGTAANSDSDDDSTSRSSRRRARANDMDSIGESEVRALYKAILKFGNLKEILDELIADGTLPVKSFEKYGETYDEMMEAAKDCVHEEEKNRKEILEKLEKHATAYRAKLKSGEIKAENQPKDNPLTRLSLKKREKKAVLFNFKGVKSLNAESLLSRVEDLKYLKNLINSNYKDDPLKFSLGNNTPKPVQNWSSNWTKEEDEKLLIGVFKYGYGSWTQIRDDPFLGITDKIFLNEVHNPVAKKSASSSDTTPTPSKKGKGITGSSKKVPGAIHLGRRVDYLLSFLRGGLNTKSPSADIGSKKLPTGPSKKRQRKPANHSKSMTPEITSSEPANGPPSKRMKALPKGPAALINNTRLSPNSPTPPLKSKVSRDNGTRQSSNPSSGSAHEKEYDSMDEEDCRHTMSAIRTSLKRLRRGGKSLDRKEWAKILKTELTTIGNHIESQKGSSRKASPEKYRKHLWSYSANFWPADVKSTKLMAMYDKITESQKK

SMILES strings stand for the structures. For some of these results: Measured potencies and affinities stand elsewhere.

Sequence of Protein translocase subunit SecA (Escherichia coli (strain K12)) (P10408 whole entry): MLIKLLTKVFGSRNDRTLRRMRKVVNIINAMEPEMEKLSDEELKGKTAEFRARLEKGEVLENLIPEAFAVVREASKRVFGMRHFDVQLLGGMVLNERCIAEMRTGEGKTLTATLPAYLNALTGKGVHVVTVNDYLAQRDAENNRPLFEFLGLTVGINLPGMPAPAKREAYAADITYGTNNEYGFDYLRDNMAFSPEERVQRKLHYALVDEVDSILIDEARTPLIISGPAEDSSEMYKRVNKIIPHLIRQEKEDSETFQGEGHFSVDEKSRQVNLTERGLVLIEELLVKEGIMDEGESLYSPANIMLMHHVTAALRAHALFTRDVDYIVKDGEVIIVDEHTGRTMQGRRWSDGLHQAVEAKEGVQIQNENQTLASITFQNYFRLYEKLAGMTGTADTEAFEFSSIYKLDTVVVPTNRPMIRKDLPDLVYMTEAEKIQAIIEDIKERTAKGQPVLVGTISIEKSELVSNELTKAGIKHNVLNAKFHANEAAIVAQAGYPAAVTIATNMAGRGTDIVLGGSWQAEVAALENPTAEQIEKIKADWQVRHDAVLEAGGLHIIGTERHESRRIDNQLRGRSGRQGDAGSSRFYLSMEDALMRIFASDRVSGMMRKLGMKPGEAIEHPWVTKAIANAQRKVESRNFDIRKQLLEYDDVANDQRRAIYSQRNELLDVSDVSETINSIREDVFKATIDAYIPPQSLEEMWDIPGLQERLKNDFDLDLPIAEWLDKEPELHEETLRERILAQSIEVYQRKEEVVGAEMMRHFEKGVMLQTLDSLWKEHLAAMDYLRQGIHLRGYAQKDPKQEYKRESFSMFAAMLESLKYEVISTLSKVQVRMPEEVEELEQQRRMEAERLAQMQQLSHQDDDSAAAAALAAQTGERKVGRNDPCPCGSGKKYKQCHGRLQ

Take `Cc1nn(C)c(C)c1C1CCCN1Cc1nc(C2CC2)no1` (stereo unspecified): the Percent Effect in assay [1] is -2.91%; in [2], 16.2%; in assay [3], 0.977%; in [4] it was -3.54%; with Trypanosoma cruzi it was 6.22%; in assay [5], -0.924%. The Percent Effect in assay [6] was 15.6%; in the assay filed under Homo sapiens it was 16.5%; in assay [7], 5.94%; in assay [8] it was 18.3%; in [9] it was -7.69%.

On to `Cc1cc(S(=O)(=O)N2CCC(S(C)(=O)=O)CC2)ccc1F`, for which the Percent Effect in assay [1] was -4.08%; in assay [2] it was 5.2%; in assay [3], 6.02%; in [4], 4.37%; in the assay on Trypanosoma cruzi, -0.493%; in assay [5], 8.39%. In addition, the Percent Effect in assay [6] is -2.96%; in the assay filed under Homo sapiens, 14.6%; in assay [7], 4.23%; in [8], 11.5%; in assay [9] it was -5.25%.

As to `CC(C)Cc1noc(CN2CCN(C(=O)c3ccco3)CC2)n1`, the Percent Effect in assay [1] was determined as 1.31%; in [2] it was 2.74%; in assay [3], 2.5%; in assay [4], 1.08%; in the assay with Trypanosoma cruzi it was 3.17%; in assay [5], 0%. Besides, the Percent Effect in [6] is 8.99%; in the assay filed under Homo sapiens, 5.51%; in assay [7], 5.21%; in assay [8], 8.64%; in assay [9], -2.76%.

As for `CS(=O)(=O)CCNC(=O)C1(c2cccc(Cl)c2)CCCCC1`, the Percent Effect in assay [1] is -7.1%; in [2] it was -1.39%; in assay [3] it was 0.793%; in [4], -3.56%; in the assay on Trypanosoma cruzi it was -1.46%; in [5] it was -2.65%. The Percent Effect is 6.14% in assay [6]; 13.7% in the assay filed under Homo sapiens; -4.21% in [7]; -7.69% in [8]; -0.434% in [9].

With `COc1cccc(S(=O)(=O)N2CCn3cnc(COCC4CC4)c3C2)c1`, the Percent Effect in assay [1] was -2.27%; in assay [2], 2.67%; in [3] it was 2.22%; in assay [4], 0.793%; in the assay on Trypanosoma cruzi, 0.386%; in [5], -33.1%. Also, the Percent Effect in assay [6] is 3.93%; in the assay listed under Homo sapiens, 7.62%; in assay [7], 3.12%; in [8], 5%; in assay [9], -4.77%.

Regarding `CNC(=O)[C@@]12CCO[C@@H]1CCN(Cc1scnc1C)C2`, the Percent Effect in assay [1] is 3.6%; in assay [2], 7.79%; in assay [3], 9.91%; in [4] it was -13.5%; in the assay with Trypanosoma cruzi, -7.4%; in assay [5], 7.1%. Also, the Percent Effect in assay [6] is 20.4%; in the assay filed under Homo sapiens, 5.25%; in [7], 5.29%; in assay [8] it was 6.41%; in assay [9], -8.35%.

Regarding `CN1CCN(c2ncc3c(=O)n(-c4cccc(F)c4)c(=O)[nH]c3n2)CC1`, the Percent Effect was 0.451% in assay [1]; 13.2% in assay [2]; 0.333% in assay [3]; -0.649% in assay [4]; -1.27% in the assay with Trypanosoma cruzi; 7.1% in assay [5]. The Percent Effect is 18.9% in assay [6]; -9.16% in the assay listed under Homo sapiens; 4.25% in assay [7]; 10.4% in [8]; 92.2% in [9].

Regarding `CC(C)c1nc(CN(C)C2CCN(Cc3nc(C4CC4)no3)C2)no1` (stereo unspecified), the Percent Effect is 4.92% in assay [1]; 11% in [2]; -9.72% in [3]; 4.44% in [4]; -8.42% with Trypanosoma cruzi; 1.36% in assay [5]. For the same molecule, the Percent Effect was 18.8% in assay [6]; 22.3% in the assay filed under Homo sapiens; 3.23% in [7]; 10% in assay [8]; -6.06% in assay [9].

As for `CCn1ccnc1CN1CCCN(C(=O)c2sccc2C#N)CC1`, the Percent Effect in assay [1] was -2.7%; in assay [2], -2.53%; in assay [3], 1.18%; in assay [4], 1.09%; in the assay with Trypanosoma cruzi, 0.472%; in assay [5], 1.52%. For the same molecule, the Percent Effect in [6] is -4.01%; in the assay filed under Homo sapiens, -12.1%; in [7], 6.4%; in assay [8] it was 8.86%; in assay [9], 0.721%.

For the molecule `Cc1ccc2c(c1)CCC21CCN(C(=O)CO)CC1`, the Percent Effect is -2.81% in assay [1]; 5.2% in [2]; -0.185% in [3]; 17.2% in assay [4]; 6.79% in the assay on Trypanosoma cruzi; -20.7% in [5]. Besides, the Percent Effect in [6] is 12.8%; in the assay filed under Homo sapiens, 15.4%; in [7], 4.3%; in assay [8], 6.17%; in assay [9] it was -7.19%.

For `Cc1cnn(CC2CCCN2C(=O)c2cc(C)no2)c1` (stereo unspecified), the Percent Effect was -7.95% in assay [1]; 5.26% in assay [2]; -9.36% in [3]; 0.94% in [4]; -8.12% in the assay with Trypanosoma cruzi; 0.36% in assay [5]. Also, the Percent Effect in assay [6] is -4.65%; in the assay filed under Homo sapiens it was 2.42%; in assay [7] it was -0.493%; in [8] it was -8.64%; in [9] it was 10.5%.
